Data on 40 compounds can be found in PubChem BioAssay (NCI).

Molecules are shown by their SMILES. Several values for one entry are separate records, joined by “and”; a condition that tells them apart may be missing. Equal values may be shown once. Compounds without any hit were thinned out: in the full panel of roughly 83,000, 20% have a hit.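 Cell lines were cultured in 96-well plates, exposed to a single compound concentration, and assessed for percent growth 48 hours later.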 Values without a mark were called inactive. Activity calls are given as the source filed them. Rule for the calls: active = growth percent below 10; inactive = the rest.

The test system of this assay is MDA-MB-468 breast. Put plainly: NCI-60 one-dose screen, 48 h (100 = growth as untreated, 0 = no growth, -100 = all killed). The note with it: 10 µM unless noted.
Consider `CCN1C(=S)N(CC)C2C1NN=C1SC(c3ccccc3)=CC(=O)N12` (stereo not given), for which the growth is 92.6%. For the compound `Nc1ccc2c(c1)c(N)nn2C(=O)Nc1ccc(Cc2ccccc2)cc1`, the growth is 98.4%.

For `c1cnc2[nH]cc(-c3csc(-c4cn(CCCN5CCCCC5)c5ccccc45)n3)c2c1`, the growth is 70.2%.

As for `COc1cc(Nc2c(C#N)cnc3cc(OCCCN4CCN(C)CC4)c(OC)cc23)c(Cl)cc1Cl`, the growth was 56.2%. As for `COc1cc(CNS(=O)(=O)c2ccc(C)cc2)ccc1OCc1cn(-c2ccc(Br)cc2)nn1`, the growth is 95.5%.

On to `CCCCCCCCCCCCCCCC(N)c1ccccc1` (stereo not given), for which the growth is -82.2% (active). In the case of `CCC1NC(=O)c2cc(S(N)(=O)=O)c(Cl)cc2N1` (stereo not given), the growth was 107%. On to `Oc1ccc(Cl)cc1Cc1cc(Cl)ccc1O`, for which the growth was 19.2%.

Take `C/C=C/CC(C)C(O)[C@H](NC(=O)[C@@H]1CCCN1C(=O)[C@](C)(CC)NC(=O)CCCCCCCCC)C(=O)N[C@@](C)(CC)C(=O)N[C@@H](CCC(N)=O)C(=O)N[C@H](CCC(N)=O)C(=O)NC(C)(C)C(=O)NC(C)(C)C(=O)N[C@@H](CCC(N)=O)C(=O)N[C@H](CC(C)C)C(=O)N[C@H](CO)CC(C)C` (stereo not given in full): the growth was -10.2% (active) and -64% (active).

`COc1cc(-c2cc(=O)oc3cc(O)ccc23)cc(OC)c1OC`: the growth was 74.2%. The same measure for `C=C1CCC2C3(C)COC(c4ccccc4)OC3CCC2(C)C1C/C=C1/C(=O)OCC1O` (stereo not given): 30.6%; for `Cn1ccc2c1CC1CN(Cc3ccco3)C(=O)C1C2C(=O)O` (stereo not given): 104%; for `COc1ccc2c3c([nH]c2c1)C(=O)c1nc(C)ccc1C3=O`: 14.8%.

On to `CCNc1nc(-c2ccc(F)cc2)c(C#N)c(=O)n1C`, for which the growth is 45%.

`C=CC(=O)Nc1cc(Nc2nccc(-c3cn(C)c4ccccc34)n2)c(OC)cc1N(C)CCN(C)C`: the growth was -74.1% (active). For `COc1ccc(-c2c3c(N)c4c(nc3nc3c2c(C)nn3-c2ccccc2)CCCCC4)cc1`, the growth was 76%. For the compound `COc1cccc(-c2nn(-c3ccccc3)cc2-c2ccnc(NCCNS(=O)(=O)c3ccccc3)c2)c1`, the growth was 14.5%.

For the compound `CCOC(=O)C(Cc1ccccc1)(C(=O)OCC)C(Br)C(=O)c1ccccc1` (stereo not given), the growth is -9.41% (active). As for `NC(=Nc1ccccc1)SCCCCSC(N)=Nc1ccccc1`, the growth is 82.6%. For `C=C1C(=O)O[C@H]2[C@H]1CC/C(COC(=O)OCCCCCOC(=O)OC/C1=C/CC[C@@]3(C)O[C@H]3[C@H]3OC(=O)C(=C)[C@@H]3CC1)=C\CC[C@@]1(C)O[C@@H]21` the value was -38.5% (active); for `CCN(CC)c1ccc(/C=C/c2cc(C)c3ccccc3n2)cc1`, 1.02% (active). `Brc1ccsc1Br`: the growth is 103%.

With `Cn1c(=O)c2c(nc3n(-c4ccc(Cl)cc4Cl)c(Sc4nc(-c5ccccc5)c(C#N)c(=O)[nH]4)cn23)n(C)c1=O`, the growth is 60.5%. In the case of `COc1ccc(-c2ccc(NC(=O)Nc3cccc(C(F)(F)F)c3)c(C)n2)cc1`, the growth is 27.5%. For `N=C(N)c1ccc(-c2ccc(-c3ccco3)o2)cc1F`, the growth was -57.4% (active). For `CCCn1c(=O)c2c(nc(-c3cccc(OCCCCl)c3)n2C)n(CCC)c1=O` the value was 23.6%; for `CC1=NOCC(=O)N1`, 95.9%.

As to `Cc1cccc(NC(=O)N/C(N)=N/c2nc3ccccc3s2)c1`, the growth is 17.8%. For the compound `C[C@H](NC(=O)c1snnc1C1CC1)c1c(F)cccc1Cl`, the growth is 99.4%. Consider `CC1Cc2c(ncn3c(-c4ccc(F)cc4)nnc23)N(C)c2ccccc21` (stereo not given), for which the growth is 66%.

As to `N#CC1=C(N)Oc2ccc3ccccc3c2C1c1ccc([N+](=O)[O-])cc1` (stereo not given), the growth was 66.7%. For `CCC(C)(C)C(=O)O[C@H]1C[C@@H](C)C=C2C=C[C@H](C)[C@H](CC[C@@H]3CC=CC(=O)O3)[C@H]21`, the growth was 52.1%. With `CCN(CC)CCCC(C)Nc1c2c(nc3ccc(OC)cc13)CCCC2` (stereo not given), the growth is 98.8%. The same measure for `Nc1cc2c(cc1C(=O)c1cccc(F)c1)OCCO2`: 93.8%. Consider `NCCCN1CCCC1=O`, for which the growth is 116%.

In the case of `C/C=C(\C)C(C(=O)NC1CCCCC1)N(C(=O)C1CCc2cc(F)ccc2O1)c1ccc(Cl)cc1` (stereo not given), the growth is 97%. Consider `COC(OC)C1(c2ccccc2)NC(=O)NC1=O` (stereo not given), for which the growth is 113%. On to `Cc1ccc(/C=C/c2nn3c(-c4ccco4)nnc3s2)cc1C`, for which the growth is 107%. Turning to `Cc1ccc2c(C)c3c(ccc4ccccc43)c[n+]2c1`, the growth is -42.1% (active).

Take `NC(=S)N/N=C1\c2ccccc2-c2c(F)c(F)c(F)c(F)c21`: the growth is 25.8%.
